Reference: PubChem BioAssay (NCATS)
Results filed as inconclusive are left out. A call without a number means that no potency is given here. Calls of active or inactive are those of the source. Calls follow the shape of the dose curve; as a rule, active = well fitted cell-killing curve with a large enough effect; inconclusive = small, poorly fitted or top-dose-only effect; inactive = no such curve, though single readings can be large or run the other way.
Potency is read from the fitted curve at half-maximal effect.

Test: qHTS of pediatric cancer cell lines to identify multiple opportunities for drug repurposing: Primary screen for SK-N-SH cells (AID 1347098); also: nearly all actives have a fitted effect of over 65% in size
Settings: SK-N-SH viability, CellTiter-Glo luminescence, 48 h; series mostly up to 57 µM
In short: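 Cells (500-1,000/well) rested 5 h, then received compounds for 48 h; metabolically active cells were measured by CellTiter-Glo luminescence. Final concentrations spanned up to 46 µM (MIPE, 11-point) or 0.59 nM-46 µM (NPC, 8-point) in primary screens, 11-point in follow-ups.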
With `Cc1nc(N)sc1-c1ccnc(Nc2ccc(N3CCOCC3)cc2)n1` the Potency was 6.81 µM (active). For `O=C1c2ccccc2-[n+]2ccc3c([nH]c4ccccc43)c21`, the Potency was 1.52 µM (active). For `C[C@H]1[C@H](NC(=O)C(=NOC(C)(C)C(=O)O)c2csc(N)n2)C(=O)N1S(=O)(=O)O`, the Potency was “inactive”. For `OC[C@@H](O)[C@H](O)[C@H](O)[C@@H](O)CO`, the Potency was “inactive”. With `C[N+](C)(C)CCCCCC[N+](C)(C)C` the Potency was “inactive”. For `C[N+]1(C)[C@@H]2CC(OC(=O)[C@H](CO)c3ccccc3)C[C@H]1[C@H]1O[C@@H]12` (some centres undefined), the Potency was “inactive”. For `CCOC(=O)O[C@]1(C(=O)OCCl)CC[C@@H]2[C@H]3CCC4=CC(=O)C=C[C@]4(C)[C@@H]3[C@@H](O)C[C@@]21C`, the Potency was “inactive”. In the case of `O=C(O)Cc1cccc2ccccc12`, the Potency was “inactive”. For `Cc1ccc(C(=O)Nc2cccc(C(F)(F)F)c2)cc1Nc1nc(-c2cccnc2)nc2c1cnn2C`, the Potency was “inactive”. For `NCCS`, the Potency was “inactive”. With `COc1ccc(-c2coc3cc(O)ccc3c2=O)cc1` the Potency was “inactive”. For `CN(C)CCC(c1ccccc1)c1ccccn1` (centres undefined), the Potency was “inactive”. In the case of `COc1cc(O)c2c(c1)C(=O)c1cc(C)cc(O)c1C2=O`, the Potency was “inactive”. For `O=c1c(-c2ccc(O)cc2)coc2cc(O[C@@H]3O[C@H](CO)[C@H](O)[C@H](O)[C@H]3O)ccc12`, the Potency was “inactive”. In the case of `C=C1C(=O)[C@@]23C(CC[C@@H]1[C@H]2O)[C@@]12CO[C@]3(O)[C@@H](O)[C@@H]1C(C)(C)CC[C@@H]2O` (some centres undefined), the Potency was 15.2 µM (active). In the case of `NC[C@@H]1O[C@@H](O[C@H]2[C@@H](O)[C@H](O[C@@H]3[C@@H](O)[C@@H](N)C[C@H](N)[C@H]3O[C@H]3O[C@H](CN)[C@@H](O)[C@@H](O)[C@H]3N)O[C@H]2CO)[C@H](N)[C@@H](O)[C@@H]1O`, the Potency was “inactive”. For `O=C1C[C@@H](c2ccc(O)cc2)Oc2cc(O)cc(O)c21`, the Potency was “inactive”. In the case of `O=C(O)c1cc(-c2ccccc2)nc2ccccc12`, the Potency was “inactive”. With `C[C@@H](O)[C@H]1C(=O)N2C(C(=O)O)=C(S[C@@H]3CN[C@H](C(=O)N(C)C)C3)[C@H](C)[C@H]12` the Potency was “inactive”. For `CC(=Cc1ccccc1)C=C1SC(=S)N(CC(=O)O)C1=O`, the Potency was 21.5 µM (active). In the case of `COc1ccc2cccc(CCNC(C)=O)c2c1`, the Potency was “inactive”. With `O=C(NC1CCOCC1)c1ccc(-c2cc(-c3cn[nH]c3-c3ccccn3)ccn2)cc1` the Potency was “inactive”. With `CC(C)C(=O)Oc1ccc(CO)cc1[C@H](CCN(C(C)C)C(C)C)c1ccccc1` the Potency was “inactive”. In the case of `O=C1NC(=O)C(c2ccccc2)(c2ccccc2)N1`, the Potency was “inactive”. For `Cn1c(N2CCCCS2(=O)=O)nc(C(=O)NCc2ccc(F)cc2)c(O)c1=O`, the Potency was “inactive”. With `O=C1NCC2(CCN(CCc3ccccc3)CC2)O1` the Potency was “inactive”. In the case of `O=C(O)c1cc(O)c2c(c1)C(=O)c1cccc(O)c1C2=O`, the Potency was “inactive”.

Test: qHTS of pediatric cancer cell lines to identify multiple opportunities for drug repurposing: Primary screen for NB1643 cells (AID 1347099); also: nearly all actives have a fitted effect of over 50% in size
Settings: NB1643 neuroblastoma viability, CellTiter-Glo luminescence, 48 h; series mostly up to 46 µM
In short: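 500-1,000 cells/well; 5 h pre-incubation 37 °C/5% CO2; compound pinned; 48 h; CellTiter-Glo, 15 min RT; luminescence. MIPE 11-pt from 0.78 nM, NPC 8-pt from 0.59 nM final. Bortezomib 2.3 µM final as positive control.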
With `Cc1nc(N)sc1-c1ccnc(Nc2ccc(N3CCOCC3)cc2)n1` the Potency was 9.35 µM (active). For `O=C1c2ccccc2-[n+]2ccc3c([nH]c4ccccc43)c21`, the Potency was 5.26 µM (active). With `C[C@H]1[C@H](NC(=O)C(=NOC(C)(C)C(=O)O)c2csc(N)n2)C(=O)N1S(=O)(=O)O` the Potency was “inactive”. For `OC[C@@H](O)[C@H](O)[C@H](O)[C@@H](O)CO`, the Potency was “inactive”. With `C[N+](C)(C)CCCCCC[N+](C)(C)C` the Potency was “inactive”. In the case of `CCOC(=O)O[C@]1(C(=O)OCCl)CC[C@@H]2[C@H]3CCC4=CC(=O)C=C[C@]4(C)[C@@H]3[C@@H](O)C[C@@]21C`, the Potency was “inactive”. For `O=C(O)Cc1cccc2ccccc12`, the Potency was “inactive”. With `Cc1ccc(C(=O)Nc2cccc(C(F)(F)F)c2)cc1Nc1nc(-c2cccnc2)nc2c1cnn2C` the Potency was 7.43 µM (active). With `NCCS` the Potency was “inactive”. In the case of `COc1ccc(-c2coc3cc(O)ccc3c2=O)cc1`, the Potency was “inactive”. With `CN(C)CCC(c1ccccc1)c1ccccn1` (centres undefined) the Potency was “inactive”. For `COc1cc(O)c2c(c1)C(=O)c1cc(C)cc(O)c1C2=O`, the Potency was “inactive”. For `O=c1c(-c2ccc(O)cc2)coc2cc(O[C@@H]3O[C@H](CO)[C@H](O)[C@H](O)[C@H]3O)ccc12`, the Potency was “inactive”. With `C=C1C(=O)[C@@]23C(CC[C@@H]1[C@H]2O)[C@@]12CO[C@]3(O)[C@@H](O)[C@@H]1C(C)(C)CC[C@@H]2O` (some centres undefined) the Potency was 1.48 µM (active). With `CN[C@@H](C)C(=O)N[C@H]1CN(C(=O)CC(C)C)CC[C@H]2CC[C@@H](C(=O)NC(c3ccccc3)c3ccccc3)N2C1=O` the Potency was “inactive”. With `NC[C@@H]1O[C@@H](O[C@H]2[C@@H](O)[C@H](O[C@@H]3[C@@H](O)[C@@H](N)C[C@H](N)[C@H]3O[C@H]3O[C@H](CN)[C@@H](O)[C@@H](O)[C@H]3N)O[C@H]2CO)[C@H](N)[C@@H](O)[C@@H]1O` the Potency was “inactive”. For `O=C1C[C@@H](c2ccc(O)cc2)Oc2cc(O)cc(O)c21`, the Potency was “inactive”. With `O=C(O)c1ccccc1C(=O)Nc1ccc(-c2ccccc2)cc1` the Potency was “inactive”. For `O=C(O)c1cc(-c2ccccc2)nc2ccccc12`, the Potency was “inactive”. In the case of `C[C@@H](O)[C@H]1C(=O)N2C(C(=O)O)=C(S[C@@H]3CN[C@H](C(=O)N(C)C)C3)[C@H](C)[C@H]12`, the Potency was “inactive”. With `CC(=Cc1ccccc1)C=C1SC(=S)N(CC(=O)O)C1=O` the Potency was “inactive”. With `CC(C)C(C)C=CC(C)C1CCC2C3=CC=C4CC(O)CCC4(C)C3CCC21C` (centres undefined) the Potency was “inactive”. For `O=C(NC1CCOCC1)c1ccc(-c2cc(-c3cn[nH]c3-c3ccccn3)ccn2)cc1`, the Potency was “inactive”. For `O=C1NC(=O)C(c2ccccc2)(c2ccccc2)N1`, the Potency was “inactive”. With `Cn1c(N2CCCCS2(=O)=O)nc(C(=O)NCc2ccc(F)cc2)c(O)c1=O` the Potency was “inactive”. In the case of `CC(C)(C)c1ccc(C(O)CCCN2CCC(C(O)(c3ccccc3)c3ccccc3)CC2)cc1` (centres undefined), the Potency was “inactive”. For `O=C1NCC2(CCN(CCc3ccccc3)CC2)O1`, the Potency was “inactive”.
